In PubChem BioAssay (NCATS):
Inconclusive results are not listed. A call without a number means that no potency is given here. Activity calls are given as the source filed them. Calls follow the shape of the dose curve; as a rule, active = well fitted inhibition curve with a large enough effect; inconclusive = small, poorly fitted or top-dose-only effect; inactive = flat fitted curve, though single readings scatter.

assay: BET inhibitor-based combinations targeting novel dependencies in MECOM-rearranged (r) AML: AML-194 cell line (AID 2202237; also: nearly all actives have a fitted effect of over 40% in size); settings: AML-194 (MECOM-r AML) viability, CellTiter-Glo, 48 h; series mostly up to 46 µM
In short: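 Here, 11-point titrations of each agent were applied to 500 seeded cells and incubated 48 hr; CellTiter-Glo signal, scaled against DMSO and empty wells, was integrated as AUC, then Z-scored within the individual line.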
Potency is read from the fitted curve at half-maximal effect.

Row | SMILES | Potency
1 | NC(=O)c1ccc(-c2nc(-c3ccc4c(c3)OCCO4)c(-c3ccccn3)[nH]2)cc1 | inactive
2 | CN1C(=O)C[C@H](C(=O)N[C@@H](Cc2cnc[nH]2)C(=O)N2CCC[C@@H]2C(N)=O)NC1=O | inactive
3 | COc1ccccc1C(=O)Nc1cc2c(cc1N1CCCCC1)n(C)c(=O)n2C | inactive
4 | N[C@H](CSC(c1ccccc1)(c1ccccc1)c1ccccc1)C(=O)O | inactive
5 | O=C(/C=C/N1C[C@H]2C[C@@H]1CN2c1ccccn1)c1ccccc1O | inactive
6 | CCN(c1ccccc1)c1cc(NC)[n+](C)c(C)n1 | inactive
7 | CC(=O)Oc1cc2c(s1)CCN(C(C(=O)C1CC1)c1ccccc1F)C2 (stereo not given) | inactive
8 | CNC(=O)[C@H](Cc1ccccc1)NC(=O)[C@H](CC(C)C)[C@H](CSc1cccs1)C(=O)NO | inactive
9 | CN(C)c1ccc2cc(C(=O)N[C@@H](CCCN=C(N)CCl)C(=O)NCc3ccccc3)ccc2c1 | inactive
10 | O=C1c2ccccc2-[n+]2ccc3c([nH]c4ccccc43)c21 | 2.35 µM (active)
11 | CCOc1ccccc1N=Nc1c(C)[nH]n(-c2nc(-c3ccccc3)cs2)c1=O | inactive
12 | CC(=O)NC(CS)C(=O)O (stereo not given) | inactive
13 | NCc1c[nH]c(=S)n1[C@H]1CCc2c(F)cc(F)cc2C1 | inactive
14 | Nc1[nH]c(=O)ncc1F | inactive
15 | CCOC(=O)c1c(C)n(C)c2ccc(O)cc12 | inactive
16 | CCN(CC)CCOc1ccc(Cc2ccccc2)cc1 | inactive
17 | CCOc1cc(N)c(Cl)cc1C(=O)NCC1CN(Cc2ccc(F)cc2)CCO1 (stereo not given) | inactive
18 | NC(=O)c1ccc(I)c([N+](=O)[O-])c1 | inactive
19 | C[C@]12CC[C@@H]3c4ccc(O)cc4C[C@@H](CCCCCCCCCS(=O)CCCC(F)(F)C(F)(F)F)[C@H]3[C@H]1CC[C@H]2O (stereo not given in full) | inactive
20 | Oc1ccc(C2=Cc3ccc(O)cc3OC2)cc1 | 10.5 µM (active)
21 | COc1cc([C@H]2Oc3cc([C@H]4Oc5cc(O)cc(O)c5C(=O)[C@@H]4O)ccc3O[C@@H]2CO)ccc1O | inactive
22 | CC(NCCc1ccc(O)cc1)C(O)c1ccc(O)cc1 (stereo not given) | inactive
23 | O=c1[nH]c(=O)n([C@H]2C[C@H](O)[C@@H](CO)O2)cc1I | 16.6 µM (active)
24 | CCCn1c(=O)c2[nH]c(C34CC5CC3C[C@@H](C5)C4)nc2n(CCC)c1=O | inactive
25 | CC[C@@H](C)[C@H](NC(=O)[C@H](CC1CCCCC1)NC(=O)c1ccno1)C(=O)N1CCC2(CCc3ccccc32)CC1 | inactive
